# Hits are enriched below; roughly 3.1% of the tested compounds scored in any of these assays.
# KKLEB cytotox: cytotoxicity in KKLEB CF airway cells, primary screen, cytotoxicity control for CF NF-kB inhibitor project, cell-based, uHTS, fluorescence assay plates; activity change (cytotoxicity), % at 5 µM; 0.36% of 360,000 active; KKLEB CF airway cells viability, ATPlite luminescence, overnight; hits give low values; cells stimulated with P. aeruginosa culture filtrate;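 active means corrected activity change at or below -50% at 5 µM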
# CF NFkB block: inhibitors of PAF-induced NF-kB signaling, primary screen, cell-based, GFP fluorescence, uHTS; 0.86% of 360,000 active; inhibition, % at 5 µM; KKLEB NF-kB-GFP reporter, GFP fluorescence overnight; AID 588850, 2011;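 active means at least 50% inhibition at 5 µM, scaled per plate between neutral and stimulator controls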;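 further: PAF is a Pseudomonas aeruginosa culture filtrate used as stimulus; plate controls were PAF-stimulated DMSO wells for no effect and unstimulated DMSO wells for full effect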
# ABHD5 PLIN5 PPI: ABHD5-PLIN5 interaction inhibitors, primary screen, cell lysate, split luciferase complementation, luminescence | Perilipin-5 (Homo sapiens) + 1-acylglycerol-3-phosphate O-acyltransferase ABHD5 (Homo … | Split G. princeps luciferase complementation, 4 h | inhibition, % at 4 µM | 0.78% of 360,000 active;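 active means inhibition above the mean inhibition across every tested compound plus 3 SD, cut at about 22% in these data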;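 further: 0% = DMSO only wells and the 100% control is not disclosed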
# HIF-2a block: HIF-2a reporter inhibitors, primary screen, luminescence, 786-0 RCC cells. inhibition, % at 18.8 µM. 0.72% of 360,000 active. 786-0 RCC cells HIF-2a reporter, luciferase luminescence, overnight;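 active means inhibition of the luminescence signal of 40% or more relative to plate controls, in a single-dose primary screen at 18.75 µM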
# MITF TRPM1 inh: inhibitors of MITF-dependent TRPM1 promoter reporter, primary screen, cell-based, SK-MEL-5, single point, luciferase. 0.83% of 330,000 active. inhibition, % at 12.5 µM. SK-MEL-5 TRPM1 promoter luciferase, 24 h;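 active means mean inhibition across replicates of 60% or more, whatever share of single replicates reaches that level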
# Peg3 prom inh-1: Peg3 promoter-driven luciferase inhibitors, primary screen, cell-based, HeLa, luciferase luminescence; HeLa PEG-Prom luciferase reporter, overnight; inhibition, % at 20 µM; 1.7% of 360,000 active;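 active means inhibition of at least 50% at 20 µM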
# Peg3 prom inh-2: Peg3 promoter reporter inhibitors, retest, confirmation, cell-based, HeLa, luciferase reporter, single concentration; inhibition, % at 20 µM; HeLa PEG-Prom luciferase reporter, luminescence, overnight; AID 602417, 2012; 84% of 1,300 active; shares compounds with Peg3 prom inh-1;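 active means at 20 µM dose, 40% or more inhibition averaged across four replicates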
# Starred values were filed as active, the others as inactive; nt = not tested or not shown; ! = a repeat was not active.
SMILES,KKLEB cytotox,CF NFkB block,ABHD5 PLIN5 PPI,HIF-2a block,MITF TRPM1 inh,Peg3 prom inh-1,Peg3 prom inh-2
Cc1ccc(-c2cn3nc(C)c(C)nc3n2)cc1,3,-20,2,2,64*,60*,46*
Cc1ccc(C(C(=O)NCc2ccco2)N(C(=O)CNC(=O)c2cccs2)c2c(C)cccc2C)cc1 (centres undefined),-5,0,-1,20,13,66*,23
COc1ccc(CCNS(=O)(=O)c2ccc(C3CNC(=O)C3)cc2)cc1OC (centres undefined),8,-1,0,6,-3,-3,nt
CCN(C(=O)COC(=O)c1ccccc1OCc1ccc(Cl)cc1)C1CCS(=O)(=O)C1 (centres undefined),9,5,1,9,-9,2,nt
COc1cccc(C(c2nnnn2CCc2ccccc2)N2CCN(c3ccccc3)CC2)c1OC (centres undefined),3,26,-3,8,1,51*,34
CC1(c2ccccc2Cl)NC(=O)N(CC(=O)N2CCN(S(=O)(=O)c3ccccc3)CC2)C1=O (centres undefined),8,-15,-8,0,1,-13,nt
CCCc1nc2c(=O)n(C)c(=O)nc-2n(C)n1,-39,97*,6,80*,104*,104*,100*
CCc1nc2ccc(C(=O)Nc3cccc(OCC(=O)N(C)C)c3)cn2c1N(C)Cc1ccc(OC)cc1,-13,18,3,-3,nt,72*,42*
O=C(C(=O)N(Cc1ccccc1)Cc1ccccc1)c1c(-c2ccccc2)[nH]c2ccccc12,-81*,94*,-7,-23,13,64*,68*
CCOC(=O)C1=NS(=O)(=O)NC(C)=C1,6,-6,0,-3,4,-4,nt
CCN(CC)C(=O)N1CCN(C(=O)N(CC)CC)CC1,-11,8,-2,12,-5,4,nt
COc1cccc(Nc2nc(C(N)CO)cs2)n1 (centres undefined),5,-1,2,9,nt,6,nt
Oc1ccc(/C=N/Nc2nc(-c3cccnc3)nc3ccccc23)c(O)c1,4,3,1,-99,-15,-15,nt
CCOC(=O)N(C)c1c(CC)nc2c(OCc3ccc(Cl)cc3Cl)cccn12,8,-20,7,-4,nt,13,nt
CCCCn1nnnc1C1(C)CCC(=O)N1Cc1cccnc1 (centres undefined),nt,nt,-3,-2,nt,nt,nt
O=C(Nc1nc2cc3c(cc2s1)OCCO3)C1=COCCO1,-56*,-4,16,80*,91*,97*,82*
CC(C)CN(C(=O)COC(=O)/C=C/c1ccc(Cl)c(Cl)c1)c1c(N)n(Cc2ccccc2)c(=O)[nH]c1=O,-26,27,-4,17,100*,89*,44*
O=C(N/N=C/c1ccccc1OC(=O)c1ccc2c(c1)OCO2)c1cccc(F)c1,-4,-25,-3,-116,-5,-62,nt
CC(OC(=O)c1ccco1)C(=O)Nc1ccc(C(F)(F)F)cc1 (centres undefined),18,-13,14,-25,-11,-3,nt
Cc1ccc(S(=O)(=O)N2CCOCC2)cc1C(=O)N1CCN(S(=O)(=O)c2cccs2)CC1,3,13,-3,14,-1,25,nt
OCCNCc1cc(Br)ccc1OCc1ccc(Cl)cc1Cl,-6,-9,17,8,20,65*,62*
CC(C)c1ccc(/C=N/NC(=O)c2nnn(-c3nonc3N)c2CN(C)C2CCCCC2)cc1,-16,2,-3,5,4,65*,32
CCCC1CC(C(=O)NC(C(C)Cl)C2OC(SC)C(O)C(O)C2O)N(C)C1 (centres undefined),16,-12,5,0,-16,9,nt
O=C(NC1CCCCC1)c1nn2c(C(F)(F)F)cc(-c3ccco3)nc2c1Br,-14,16,10,21,-1,-2,nt
COc1ccc(N(C(=O)c2cnccn2)C(C(=O)NC2CCCCC2)c2ccc(Cl)cc2)cc1 (centres undefined),-6,10,6,8,-4,21,nt
SMILES,KKLEB cytotox,CF NFkB block,ABHD5 PLIN5 PPI,HIF-2a block,MITF TRPM1 inh,Peg3 prom inh-1,Peg3 prom inh-2
CN1CCN(c2ncnc3c2ncn3[C@H]2CN(Cc3ccc4c(c3)OCO4)C[C@@H](CO)O2)CC1,0,-6,-1,8,nt,-4,nt
COc1ccc(CN(C)C(=O)C(Cc2ccccc2)NC(=O)c2ccccc2)cc1F (centres undefined),-28,27,-17,18,4,54*,84*
Cc1[nH]n2c(=O)cc(C(C)(C)C)nc2c1-c1ccccc1,-2,20,3,11,17,54*,50*
CN(C)CCCN1c2ccc(O)cc2Sc2ccc(Cl)cc21,6,0,17,-6,nt,42,nt
CCOc1ccc(/C=N/NC(=O)c2nnn(-c3nonc3N)c2COc2ccc(F)cc2)cc1,7,-36,-4,15,-3,54*,25
COc1ccc(CNC(=O)Nc2nc(C(N)Cc3ccc(F)cc3)cs2)cc1 (centres undefined),-25,7,3,9,nt,96*,98*
O=Nc1c(-c2c(O)[nH]c3cc(Br)ccc23)[nH]c2ccccc12,-8,107*,3,-17,-5,101*,98*
COc1ccc(NC(=O)c2noc3c2CCC3)cc1,2,4,1,-61,-41,-122,nt
CSc1ccc(CN(C)C(=O)C(Cc2ccccc2)NC(=O)c2ccccc2)cc1 (centres undefined),-12,16,5,15,4,66*,62*
CN(C)Cc1csc(NC(=O)Nc2ccccc2Oc2ccccc2)n1,-8,49,9,-14,nt,93*,20
CN(C)c1ccc(/C=C(\C#N)c2ccccn2)cc1,-91*,-6,0,31,68*,78*,49*
CC1CCCN(c2ncnc3c2cnn3-c2ccc(Cl)cc2)C1 (centres undefined),-64*,-60,-3,82*,92*,73*,86*
Cc1ccc(Cl)cc1NCN1C(=O)c2ccccc2C1=O,2,22,-1,10,nt,10,nt
Cc1ccc(NC(=O)CCN2CCC(C(N)=O)CC2)cc1,0,-2,-3,6,5,2,nt
